In PubChem BioAssay (EPA / NIEHS):
Activity calls are given as the source filed them. Rule for the calls: active = hit-call score of the fitted dose curve at least 0.9, where 1 is the maximum; inactive = score below 0.9.

Test: ATG_M_19_CIS: Attagene CIS-FACTORIAL HepG2 Assay for M19 Transcription Factor (Internal Marker) (AID 2282939)
Details: HepG2 Attagene CIS-FACTORIAL M19 internal marker reporter; actives raise or lower the signal
Experimental: ATG_CIS is a cell-based, multiplexed-readout assay that uses HepG2, a human liver cell line, with measurements taken at 24 hours after chemical dosing in a 24-well plate.ATG_M_19_CIS is one of 52 assay component(s) measured or calculated from the ATG_CIS assay. It is designed to make measurements of mRNA induction, a form of inducible reporter, as detected with fluorescence intensity signals by Reverse transcription polymerase chain reaction (RT-PCR) and Capillary electrophoresis technology.Data from the assay component ATG_M_19_CIS was analyzed into 1 assay endpoint. This assay endpoint, ATG_M_19_CIS, was analyzed with bidirectional fitting relative to DMSO as the negative control and baseline of activity. Using a type of inducible reporter, measures of mRNA for gain or loss-of-signal activity can be used to understand the background control at the transcription factor-level as they relate to the gene . Furthermore, this assay endpoint can be referred to as a secondary readout, because this assay has produced multiple assay endpoints where this one serves a background control function. To generalize the intended target to other relatable targets, this assay endpoint is annotated to the background measurement intended target family, where the subfamily is internal marker.
Human liver HepG2 cells are transiently transfected with multiple reporter transcription units (MRTUs) in 6-well plates using FuGene 6 reagent (Roche; 3 ml FuGene/1 mg DNA). The MRTU constructs are regulated by a cis-regulating element (promoter). […] A major difference between the CIS and TRANS system is that in CIS activities of endogenous TFs are measured, whereas the TRANS assay evaluates changes in activities of exogenous, chimeric NR-Gal4 proteins. […] At the end of 24 hour incubation, total RNA was isolated using TriZol reagent (Invitrogen). The isolated RNA is then reverse-transcribed using oligo(dT) primer and Mo-MLV reverse transcriptase (Invitrogen) with DNAse I (Ambion) treatment for 30 min. The one-tenth of the produced cDNA was amplified by PCR using Taq DNA polymerase (Invitrogen) and two reporter sequence-specific primers. The PCR products were fluorescently labeled by primer extension with 6-arboxyfluorescein (6-FAM) 5'-labeled reporter sequence-specific primer (2 min at 95 C, 20 s at 68 C and 10 min at 72 C) and these products were digested with 5U of HpaI (New England Biolabs) for 2h at 37 C. The fragments were purified using Qiaquick PCR columns (Qiagen), analyzed on an ABI 3130xL genetic analyzer (Applied Biosystems) with peak positions identified by using a set of X-rhodamine (ROX)-labeled MapMarker1000 molecular weight standards (BioVentures). The raw capillary electrophoresis data was processed using Attagraph software (Attagene).

outcome, inactive:
O=C1CCCCCCCCCCCCCC1, CCCCCCCCCCC1CO1 (stereo not given), CCCCCCC(O)CCCCCCCCCCC(=O)OC (stereo not given), CC/C=C/CCO, CN1CCCC1, CC1=C(CC=O)C(C)(C)CCC1, CNC[C@H](O)[C@@H](O)[C@H](O)[C@H](O)CO, O=C(O)/C=C\C(=O)O, CN(C)CCCN1c2ccccc2CCc2ccc(Cl)cc21, O=[N+]([O-])c1ccccc1C(F)(F)F, Brc1ccc(Oc2ccc(Br)cc2)cc1, NCc1ccccc1, CCCCCCCCCCCCCCCCCC[N+](C)(C)C, CCCc1c(OCCCCc2nn[nH]n2)ccc(C(C)=O)c1O, O=C(C(=O)c1ccccc1)c1ccccc1, CC[N+](CC)(CC(=O)Nc1c(C)cccc1C)Cc1ccccc1 (tested in a mixture with another compound), O=C1NC(=O)C2CC=CCC12 (stereo not given), COCCCN, C[C@H]1C[C@H]2[C@@H]3CCC4=CC(=O)C=C[C@]4(C)[C@@]3(F)[C@@H](O)C[C@]2(C)[C@@]1(O)C(=O)CO, c1cc[c]([Bi]([c]2ccccc2)[c]2ccccc2)cc1, CC1=NN(c2cc(Cl)c(S(=O)(=O)O)cc2Cl)C(=O)C1N=Nc1ccc(S(=O)(=O)O)cc1 (stereo not given), c1ccc2c(c1)Oc1ccccc1S2, CCCCC(CC)COC(=O)CS (stereo not given), CCC(C)=NO, C=C(C)C(=O)OCC1CCCO1 (stereo not given), CC(=O)Nc1c(I)c(NC(C)=O)c(I)c(C(=O)O)c1I, c1ccc(CNc2ncnc3nc[nH]c23)cc1, CC1(C)S[C@@H]2[C@H](NC(=O)[C@H](N)c3ccccc3)C(=O)N2[C@H]1C(=O)O, CCOC(=O)c1ccccc1, C=C(C)C(=O)OCCCCCC, CC(C)(C)NC(=O)[C@@H]1CN(Cc2cccnc2)CCN1C[C@@H](O)C[C@@H](Cc1ccccc1)C(=O)N[C@H]1c2ccccc2C[C@H]1O, O=C(O)c1nc(Cl)c(Cl)c(Cl)c1Cl, OCCOCCOCCOCCOCCO, CCC(C)(CCC(C)C)C(=O)O (stereo not given), C=CCOC(=O)C(=C)C, CC(C)CC(=O)CC(C)CC(C)C (stereo not given), CC(=O)c1nccs1, CCCCCCCCCCCCCC, C/C=C(\C)C(=O)OCC/C=C\CC, Cc1cccnc1
